From PubChem BioAssay (NCI) come the findings set out here.

Test systems include SR leukemia; RPMI-8226 leukemia; OVCAR-8 ovarian; OVCAR-5 ovarian; OVCAR-4 ovarian; SK-OV-3 ovarian; OVCAR-3 ovarian; HS 578T breast; NCI/ADR-RES ovarian; IGROV1 ovarian.
What all share (assay): NCI-60 one-dose screen, 48 h (100 = growth as untreated, 0 = no growth, -100 = all killed)
Details in all cases: 10 µM unless noted

“And” between values parts separate entries of the source, which are not always exact repeats. Equal entries are not always repeated. Compounds without any hit were thinned out: in the full panel of roughly 83,000, 20% have a hit.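 Results are percent growth after 48 hours of single-concentration exposure. 100 means growth as in untreated cells, lower positive values show inhibition; negative values down to -100 show cell death.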 Some compounds were tested as several samples or in several runs, with calls that do not always agree. The source made the active and inactive calls. Rule for the calls: active = growth percent below 10; inactive = the rest.

In the case of `CC(=O)c1ccc2c(c1)N(CCCN1CCN(CCO)CC1)c1ccccc1S2`, the growth is -30.2% (active) with SR leukemia; 77.6% (inactive) and 10.7% (inactive) in the experiment with RPMI-8226 leukemia; 82.5% (inactive) and 72.9% (inactive) in the experiment on OVCAR-8 ovarian; 93% (inactive) and 51.6% (inactive) with OVCAR-5 ovarian; 101% (inactive) and 49.8% (inactive) in the experiment with OVCAR-4 ovarian; 152% (inactive) and 50.5% (inactive) in the experiment with SK-OV-3 ovarian. The growth with OVCAR-3 ovarian was 103% (inactive) and 40.7% (inactive); with HS 578T breast, 87.6% (inactive) and -20.1% (active); in the experiment with NCI/ADR-RES ovarian it was 95.6% (inactive) and 45.8% (inactive).
Regarding `O=C1c2ccccc2C(=O)N1/N=C/c1ccc2c(c1)OCO2`, the growth in the experiment on SR leukemia is 82% (inactive); in the experiment with RPMI-8226 leukemia it was 88.5% (inactive); in the experiment on OVCAR-8 ovarian it was 100% (inactive); in the experiment with OVCAR-5 ovarian it was 93.1% (inactive); in the experiment on OVCAR-4 ovarian, 113% (inactive); in the experiment on SK-OV-3 ovarian it was 97.5% (inactive). The growth in the experiment on IGROV1 ovarian is 101% (inactive); with OVCAR-3 ovarian, 108% (inactive); with HS 578T breast, 78.7% (inactive); in the experiment on NCI/ADR-RES ovarian, 110% (inactive).
For the compound `O=C(O)c1cc(C(=O)O)cc([N+](=O)[O-])c1`, the growth is 86.4% (inactive) in the experiment on SR leukemia; 108% (inactive) in the experiment on RPMI-8226 leukemia; 106% (inactive) with OVCAR-8 ovarian; 105% (inactive) in the experiment on OVCAR-5 ovarian; 108% (inactive) with OVCAR-4 ovarian; 108% (inactive) in the experiment on IGROV1 ovarian. Moreover, the growth in the experiment on OVCAR-3 ovarian is 111% (inactive); with HS 578T breast, 112% (inactive); in the experiment with NCI/ADR-RES ovarian, 106% (inactive).
Take `Cc1ccc(-c2noc(C)n2)cc1`: the growth with SR leukemia was 90.7% (inactive); with OVCAR-8 ovarian, 101% (inactive); in the experiment on OVCAR-5 ovarian it was 98.9% (inactive); in the experiment on OVCAR-4 ovarian, 118% (inactive); in the experiment with SK-OV-3 ovarian, 112% (inactive); in the experiment with IGROV1 ovarian, 102% (inactive). Also, the values for the growth with OVCAR-3 ovarian, with HS 578T breast and in the experiment on NCI/ADR-RES ovarian were 122% (inactive), 107% (inactive) and 108% (inactive), respectively.
For the compound `NC(=S)N/N=C(\c1ccc(Br)cc1)C1CC1`, the growth with SR leukemia is 87.6% (inactive); in the experiment with OVCAR-8 ovarian, 83% (inactive); with OVCAR-5 ovarian it was 110% (inactive) and 97.1% (inactive); in the experiment on OVCAR-4 ovarian, 74.4% (inactive); with SK-OV-3 ovarian, 105% (inactive) and 97% (inactive); in the experiment with IGROV1 ovarian it was 18.1% (inactive) and 42.3% (inactive). Besides, the growth was 38.3% (inactive) and 37.1% (inactive) with OVCAR-3 ovarian; 96.1% (inactive) and 98% (inactive) in the experiment on HS 578T breast; 74.2% (inactive) and 57.5% (inactive) in the experiment on NCI/ADR-RES ovarian.
Regarding `Cc1ccc(-c2noc(CC(=O)c3ccc([N+](=O)[O-])cc3)n2)cc1`, the growth with SR leukemia was 98.1% (inactive); in the experiment with RPMI-8226 leukemia, 116% (inactive); in the experiment on OVCAR-8 ovarian, 100% (inactive); with OVCAR-5 ovarian it was 97.5% (inactive); in the experiment on OVCAR-4 ovarian it was 102% (inactive); in the experiment with IGROV1 ovarian, 104% (inactive). For the same compound, the growth in the experiment on OVCAR-3 ovarian was 102% (inactive); with HS 578T breast, 99.8% (inactive); in the experiment on NCI/ADR-RES ovarian, 104% (inactive).
As for `N/C(=N\N=C\c1ccc2c(c1)OCO2)N/N=C\c1ccc2c(c1)OCO2`, the growth in the experiment on SR leukemia is -8.73% (active); in the experiment on RPMI-8226 leukemia, 98.5% (inactive) and 67.3% (inactive); in the experiment on OVCAR-8 ovarian, 102% (inactive) and 95% (inactive); in the experiment on OVCAR-5 ovarian, 122% (inactive) and 96.9% (inactive); in the experiment on OVCAR-4 ovarian, 93.8% (inactive); with IGROV1 ovarian, 112% (inactive) and 96.8% (inactive). For the same compound, the growth was 126% (inactive) and 101% (inactive) with OVCAR-3 ovarian; 115% (inactive) and 92.5% (inactive) in the experiment on HS 578T breast; 101% (inactive) and 82.6% (inactive) with NCI/ADR-RES ovarian.
With `Nc1ccc(N=Nc2ccc(S(=O)(=O)O)cc2)cc1S(=O)(=O)O`, the growth was 108% (inactive) and 157% (inactive) with SR leukemia; 86.7% (inactive) and 40.2% (inactive) with RPMI-8226 leukemia; 96.5% (inactive) and 79.6% (inactive) with OVCAR-8 ovarian; 101% (inactive) and 107% (inactive) with OVCAR-5 ovarian; 118% (inactive) and 87.9% (inactive) in the experiment with OVCAR-4 ovarian; 79.3% (inactive) and 76.1% (inactive) with IGROV1 ovarian. Moreover, the growth in the experiment on OVCAR-3 ovarian was 108% (inactive) and 210% (inactive); with HS 578T breast it was 83.7% (inactive) and 88.9% (inactive); with NCI/ADR-RES ovarian, 95.6% (inactive) and 99.4% (inactive).
For the compound `CC1=C(/C=C/C(C)=C/C=C/C(C)=C/C(=O)Nc2ccc(O)cc2)C(C)(C)CCC1`, the growth in the experiment with SR leukemia was -4.85% (active); with OVCAR-8 ovarian, 65.9% (inactive); in the experiment with OVCAR-5 ovarian, 89.9% (inactive); in the experiment on OVCAR-4 ovarian it was 44.3% (inactive); in the experiment on SK-OV-3 ovarian, 69.3% (inactive); in the experiment with IGROV1 ovarian, -0.235% (active). Moreover, the growth in the experiment with OVCAR-3 ovarian is 27.8% (inactive); in the experiment on HS 578T breast it was 63.3% (inactive); in the experiment on NCI/ADR-RES ovarian it was 39.1% (inactive).
Turning to `COc1cc(NS(C)(=O)=O)ccc1Nc1c2ccccc2nc2c(C)cccc12`, the growth in the experiment on SR leukemia is 4.23% (active) and -21.5% (active); in the experiment with RPMI-8226 leukemia, -36.4% (active) and -21.4% (active); in the experiment on OVCAR-8 ovarian, 0.169% (active) and 1.18% (active); in the experiment on OVCAR-5 ovarian, 4.75% (active) and 8.59% (active); with OVCAR-4 ovarian, 42.9% (inactive) and 62.8% (inactive); in the experiment with IGROV1 ovarian it was 2.93% (active) and 14.4% (inactive). For the same compound, the growth in the experiment with OVCAR-3 ovarian is -57% (active) and 24.6% (inactive); with HS 578T breast it was 32.7% (inactive) and 43% (inactive); with NCI/ADR-RES ovarian, 27.7% (inactive) and 40.4% (inactive).
As for `CC(=O)Nc1cc(S(=O)(=O)O)cc2cc(S(=O)(=O)O)c(N=Nc3ccccc3)c(O)c12`, the growth with SR leukemia is 98.8% (inactive) and 92.1% (inactive); in the experiment on RPMI-8226 leukemia, 104% (inactive) and 96.3% (inactive); in the experiment on OVCAR-8 ovarian it was 109% (inactive) and 99.5% (inactive); in the experiment on OVCAR-5 ovarian it was 122% (inactive) and 113% (inactive); in the experiment with OVCAR-4 ovarian it was 109% (inactive); in the experiment on IGROV1 ovarian it was 117% (inactive) and 101% (inactive). Further, the growth in the experiment on OVCAR-3 ovarian is 121% (inactive) and 109% (inactive); in the experiment with HS 578T breast, 92.9% (inactive) and 103% (inactive); in the experiment on NCI/ADR-RES ovarian it was 107% (inactive) and 105% (inactive).
In the case of `Cc1cc(=O)[nH]c(O)c1C#N`, the growth was 94.8% (inactive) and 122% (inactive) with SR leukemia; 119% (inactive) and 332% (inactive) with RPMI-8226 leukemia; 105% (inactive) and 101% (inactive) in the experiment on OVCAR-8 ovarian; 93.7% (inactive) and 90% (inactive) with OVCAR-5 ovarian; 99.8% (inactive) and 104% (inactive) in the experiment with OVCAR-4 ovarian; 100% (inactive) in the experiment on IGROV1 ovarian. Besides, the growth with OVCAR-3 ovarian is 112% (inactive); with HS 578T breast it was 120% (inactive) and 109% (inactive); with NCI/ADR-RES ovarian it was 106% (inactive) and 105% (inactive).
For `CC(=O)NC(Cc1ccccc1)C(=O)Oc1ccc2ccccc2c1` (stereo not drawn), the growth in the experiment with SR leukemia was 113% (inactive); in the experiment on OVCAR-8 ovarian, 103% (inactive) and 105% (inactive); in the experiment with OVCAR-5 ovarian, 108% (inactive) and 93% (inactive); in the experiment on OVCAR-4 ovarian, 101% (inactive) and 97.6% (inactive); in the experiment with SK-OV-3 ovarian, 91.5% (inactive); in the experiment on IGROV1 ovarian it was 135% (inactive) and 111% (inactive). Also, the growth in the experiment on OVCAR-3 ovarian is 122% (inactive) and 100% (inactive); in the experiment with HS 578T breast, 98.8% (inactive) and 107% (inactive); in the experiment on NCI/ADR-RES ovarian it was 98.4% (inactive) and 105% (inactive).
On to `CC(=O)C(/C=N/C(N)=O)=C(/C)O`, for which the growth is 96.9% (inactive) in the experiment on SR leukemia; 112% (inactive) with RPMI-8226 leukemia; 104% (inactive) in the experiment with OVCAR-8 ovarian; 109% (inactive) in the experiment on OVCAR-5 ovarian; 114% (inactive) in the experiment with OVCAR-4 ovarian; 114% (inactive) in the experiment on IGROV1 ovarian. Moreover, the growth is 121% (inactive) in the experiment on OVCAR-3 ovarian, 108% (inactive) in the experiment with HS 578T breast and 99.4% (inactive) in the experiment on NCI/ADR-RES ovarian.
`O=C(CCl)c1ccc2c(c1)Nc1ccccc1S2`: the growth in the experiment with SR leukemia is 13.6% (inactive) and 6.19% (active); in the experiment with OVCAR-8 ovarian it was 95.1% (inactive) and 88.7% (inactive); in the experiment with OVCAR-5 ovarian, 105% (inactive) and 117% (inactive); with OVCAR-4 ovarian, 90.1% (inactive) and 83.4% (inactive); with SK-OV-3 ovarian, 100% (inactive) and 99.3% (inactive); with IGROV1 ovarian, 104% (inactive) and 93.3% (inactive). Further, the growth in the experiment with OVCAR-3 ovarian was 96.8% (inactive) and 71.6% (inactive); in the experiment on HS 578T breast, 93% (inactive) and 106% (inactive); in the experiment with NCI/ADR-RES ovarian, 94.7% (inactive) and 95.9% (inactive).
With `Nc1cc(-c2cccc(OC(F)(F)F)c2)nc2ccc(N3CCCC3)cc12`, the growth in the experiment on SR leukemia is -22.2% (active) and -23.6% (active) and -23.8% (active); in the experiment on RPMI-8226 leukemia it was 4.74% (active) and 17.6% (inactive) and 10.6% (inactive); in the experiment with OVCAR-8 ovarian, 11.4% (inactive) and 13.7% (inactive) and 7.39% (active); in the experiment on OVCAR-5 ovarian, 31.7% (inactive) and 38.4% (inactive) and 30.1% (inactive); in the experiment on OVCAR-4 ovarian, 52.5% (inactive) and 55.2% (inactive) and 56.6% (inactive); in the experiment with IGROV1 ovarian, 23.7% (inactive) and 25.6% (inactive) and 24.4% (inactive). Moreover, the growth was 4.65% (active) and 2.53% (active) and -33% (active) in the experiment with OVCAR-3 ovarian; -0.422% (active) and 13.7% (inactive) and 27.5% (inactive) with HS 578T breast; 5.44% (active) and 3.14% (active) and 11.7% (inactive) in the experiment with NCI/ADR-RES ovarian.
As for `COc1cc(Nc2nc3ccccc3nc2NS(=O)(=O)c2ccc(NC(=O)c3ccc(C)c(OC)c3)cc2)cc(OC)c1`, the growth is 31.3% (inactive) and 8.54% (active) with SR leukemia; 8.4% (active) in the experiment with RPMI-8226 leukemia; 46.6% (inactive) and 5.53% (active) in the experiment with OVCAR-8 ovarian; 71.2% (inactive) and 3.89% (active) with OVCAR-5 ovarian; 43.3% (inactive) and -2.71% (active) with OVCAR-4 ovarian; 6.75% (active) and -30.1% (active) with IGROV1 ovarian. For the same compound, the growth with OVCAR-3 ovarian was 51.6% (inactive) and 6.96% (active); with HS 578T breast it was 3.34% (active); with NCI/ADR-RES ovarian, 75.5% (inactive) and 2.39% (active).
For the compound `Nc1ccc2ccc(N)cc2c1`, the growth is 36.8% (inactive) with SR leukemia; 82% (inactive) with OVCAR-8 ovarian; 124% (inactive) with OVCAR-5 ovarian; 40% (inactive) in the experiment on OVCAR-4 ovarian; 91.6% (inactive) in the experiment on SK-OV-3 ovarian; 73.6% (inactive) with IGROV1 ovarian. In addition, the growth was 25.5% (inactive) with OVCAR-3 ovarian, 104% (inactive) in the experiment on HS 578T breast and 73.5% (inactive) with NCI/ADR-RES ovarian.
